Source: PubChem BioAssay
A selection: hits, their analogues and other compounds. The true share with any hit is near 19%.
DT40 TDP1 no CPT: qHTS for Inhibitors of human tyrosyl-DNA phosphodiesterase 1 (TDP1): qHTS in cells in absence of CPT; AID 686978, 2013; DT40 Tdp1-/- hTDP1 cells, no CPT, ATP luminescence, 48 h; actives 15% (n = 420,000); Potency, µM (series often up to 46.2 µM), for inactives: at the top dose activity change, negative = growth inhibition, actives largely listed as inhibitors; also: potency is read from the fitted curve at half-maximal effect; nearly all actives have a fitted effect of over 55% in size
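No-CPT arm: Tdp1-/-;hTDP1 DT40 cells (400/well) plus compounds, incubated ≥48 hr at 37 °C. Readout CellTiter-Glo luminescence.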
IL1B secr inh: blocks inflammasome-driven IL-1 beta release. THP-1 LPS/ATP IL-1B secretion, AlphaLISA, 16 h; hits give low values. activity change, % at 57.5 µM. actives 4.7% (n = 360,000). AID 743279; in the data active = activity change below about -50%; inconclusive = mostly about -30% to -49%
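Secreted IL-1B measured by AlphaLISA bead assay after 16 h compound exposure of THP-1 cells; compounds (final up to 57.5 uM) added 1 h before LPS (250 ng/mL) and ATP (1.25 mM) stimulation; lower signal means less secretion.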
HT1080-NT tox: kills 2HG-producing HT-1080-NT fibrosarcoma cells; HT-1080-NT fibrosarcoma viability, CellTiter-Glo ATP luminescence, 48 h; Potency, µM (titrated, usually from 46.1 µM), for inactives: top-dose activity, negative = less viability, most hits filed as cytotoxic; actives 1.6% (n = 360,000);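 also: NT is the 2HG producing partner of a matched IDH1 knockdown line; potency is read from the fitted curve at half-maximal effect; 0% = DMSO-treated cells and -100% = media-only wells without cells; nearly all actives have a fitted effect of over 55% in size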
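HT-1080-NT; 750 cells/well; 5% FBS RPMI; 48 h compound, 37 degrees C; CellTiter-Glo luminescence; curve fitting and curve-class assignment.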
ELG1 DNA repair: blocks ELG1-dependent DNA repair in HEK293T cells; AID 504467; Potency, µM (top dose mostly 46.1 µM), inactives show top-dose activity change, negative = inhibition, hits mostly inhibitors; actives 2.3% (n = 330,000); HEK293T ELG1-luciferase reporter, luminescence, 16 h; DNA damage induced by 5-fluorouridine; also: potency is read from the fitted curve at half-maximal effect; nearly all actives have a fitted effect of over 55% in size
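Reporter activity after DNA damage by 5-fluorouridine is monitored. Compound-treated cells incubate 16 hr at 37 °C, then ONE-Glo is added for 30 min before luminescence reading.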
HT1080 IDH1KD tx: kills HT-1080 cells with IDH1 knockdown; HT-1080 IDH1 knockdown viability, ATP luminescence, 48 h; Potency, µM (series often up to 46.1 µM), for inactives: at the top dose activity, negative = toxicity, usual class: cytotoxic; actives 2% (n = 360,000); AID 686971;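 also: potency is read from the fitted curve at half-maximal effect; 0% = DMSO wells and -100% = cell-free medium wells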
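HT-1080-IDH1KD cells (IDH1 knocked down), 750/well in RPMI with 5% FBS, treated with compound 48 h at 37 degrees C. Viability by CellTiter-Glo luminescence, normalised to DMSO and no-cell wells; concentration-response curves classed.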
TDP1 cell CPT: DT40-hTDP1 cell growth loss with CPT; Potency, µM (titrated, usually from 46.2 µM), for inactives: at the highest dose activity change, negative = growth inhibition, hits mostly inhibitors; AID 686979; actives 12% (n = 420,000); chicken DT40 Tdp1-/-;hTDP1 cells + 20 nM CPT, ATP luminescence, 48 h; also: potency is read from the fitted curve at half-maximal effect; nearly all actives have a fitted effect of over 55% in size
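Cell growth measured by CellTiter-Glo luminescence after a minimum 48 h, 37 C compound exposure with 20 nM CPT in Tdp1-knockout DT40 cells stably expressing hTDP1, seeded 400/well; qHTS titration format.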
The depositor's hits bear a star; ? = inconclusive; nt = no result shown; + = active, no number; [ ] = another dose, or the depositor's remark. Unless noted, calls follow the shape of the dose curve; as a rule, active = well fitted curve in the direction sought with a large enough effect; inconclusive = small, poorly fitted or top-dose-only effect, or another doubt; inactive = no such curve, though single readings can be large; an effect the other way counts as inactive or inconclusive. Unless noted, % is scaled to controls: 0 for no effect and ±100 for the full control effect.

SMILES	DT40 TDP1 no CPT	IL1B secr inh	HT1080-NT tox	ELG1 DNA repair	HT1080 IDH1KD tx	TDP1 cell CPT
CNC(=S)N1N=C(c2ccc(C)cc2)CC1c1ccc(Cl)cc1 (centres undefined)	10µM*	-11	3%	16µM*	2%	13µM*
O=C(NCCN1CCCC1)c1ccc2c(c1)N(Cc1cccc(Cl)c1)C(=O)c1ccccc1S2(=O)=O	5%	-8	-20%	?	?	?
CCC(=O)c1ccc(OCCN2CCOCC2)cc1	-12%	-4	-1%	?	-5%	14%
Cn1nc(-c2ccc(C(=O)Nc3ccc(F)cc3)cc2)c2ccccc2c1=O	?	-10	0%	7.3µM*	-1%	?
COc1cc2[nH]c(Cl)c([N+](=O)[O-])c2cc1OC	21µM*	27	-18%	28%	13%	21µM*
CCCC(=O)NC(c1ccc2c(c1)OCO2)c1cc(Cl)c2cccnc2c1O (centres undefined)	3.7µM*	-82*	8.2µM*	-17%	3.7µM*	4.6µM*
CN(C)c1ccc(CN(Cc2ccco2)C(=O)COc2ccc(F)cc2)cc1	10µM*	nt	nt	nt	nt	?
CSc1nnc(CCNC(=O)c2ccccc2C(F)(F)F)n1-c1ccc(F)cc1	-7%	nt	nt	nt	nt	18%[9.04 µM]
Cc1sc2nc(CSc3ncn[nH]3)[nH]c(=O)c2c1C	?	-14	1%	-14%	2%	?
CSc1ncc(C(=O)NCc2ccc(F)cc2)c(-c2ccccc2)n1	+	nt	nt	nt	nt	-13%
Cc1ccc2nc(Cl)c(C3CC(c4cccs4)=NN3C(=O)CCC(=O)O)cc2c1 (centres undefined)	5.2µM*	0	2%	?	12%	-1%
COc1ccccc1OC(C)C(=O)Nc1nc(-c2ccc(S(=O)(=O)N3CCOCC3)cc2)cs1 (centres undefined)	?	0	2%	?	-2%	?
COc1ccccc1CNC(=O)c1ccc2c(c1)N(Cc1cc(C)ccc1C)C(=O)c1ccccc1S2	9.2µM*	nt	nt	nt	nt	9.2µM*
CC(=O)Nc1ccc(NC(=O)CC2(CC(=O)N3CCOCC3)CCCC2)cc1	-21%	8	1%	29%	1%	7%
COc1ccc(S(=O)(=O)NCCc2csc3nc(-c4ccc(Cl)cc4)nn23)cc1C	13µM*	nt	nt	nt	nt	16µM*
CCc1ccccc1NC(=O)CN1CCN(C(=O)CCC(=O)N2CCC(c3ccccc3)=N2)CC1	26µM*	-7	-2%	?	-1%	15µM*
COC(=O)c1ccc(NC(=O)CCCN2C(=O)NC(C)(C)C2=O)cc1	-37%	2	?	24%	-28%	-13%
COc1ccc2c(c1)c1c(c(=O)n(Cc3ccccc3)c(=O)n1CC(=O)Nc1cc(C)cc(C)c1)n2C	-25%	nt	nt	nt	nt	?
O=C(Nc1ccc(S(=O)(=O)Nc2ccc(Cl)cc2)cc1)C1CCCO1 (centres undefined)	13µM*	-17	-21%	-16%	?	16µM*
CC1Cc2cc(S(=O)(=O)N3CCC(C(=O)NCc4ccco4)CC3)ccc2N1C(=O)C1CCC1 (centres undefined)	23µM*	-19	-20%	-24%	-6%	?
COc1ccc(-n2nc(C(=O)NCC(=O)NCCc3ccc(OC)c(OC)c3)c3ccccc3c2=O)cc1Cl	13µM*	-25	-2%	6.5µM*	-4%	?
Cc1cc(NC(=O)c2ccc(-c3ccccc3F)o2)no1	18µM*	-7	16%	?	16%	?
O=C(CCCN1C(=O)c2cccc3cccc(c23)C1=O)NCc1cccnc1	4%	?	-19%	-1%	-8%	-3%
COc1cc(NC(=O)CNC(c2ccccc2)c2ccccc2)cc(OC)c1OC	21µM*	-5	-3%	?	-4%	26µM*
CCOc1cc(/C=N/NC(=O)c2ccc(=O)n(C)c2)ccc1O	-5%	9	23%	?	13%	0%
SMILES	DT40 TDP1 no CPT	IL1B secr inh	HT1080-NT tox	ELG1 DNA repair	HT1080 IDH1KD tx	TDP1 cell CPT
COc1ccccc1N(C)S(=O)(=O)c1ccc(C(=O)OCC(=O)Nc2ccccc2F)cc1	8%	44	1%	4%	-3%	-5%
CCCN1Cc2cccc(C(=O)Nc3cc(OC)cc(OC)c3)c2C1=O	-21%	0	0%[9.24 µM]	?	-1%	-22%
Cc1ccc(CCCNC(=O)C2CCC(=O)N(Cc3cccc(F)c3)C2)cc1 (centres undefined)	?	-9	-20%	-3%	9%	5%
Cc1cc(C)c(CSc2ncnc3nc[nH]c23)c(C)c1	-27%	-2	-2%	6%	-2%	-17%
O=C(NCCc1c[nH]c2ccccc12)C(=O)Nc1ccccc1	?	2	-8%	?	?	-25%
CC(C)(C)NC(=O)NC(=O)CN1CCN(Cc2ccccc2)CC1	?	-13	2%	-5%	-7%	?
CCn1c(CSCc2ccc(C)cc2)nnc1SCC(=O)N1CCN(c2ccccc2)CC1	21µM*	-8	-4%	18µM*	?	-52%
CSCCC(C(=O)Nc1c(C)cccc1C)n1c(-c2cc(C)cs2)nc2ccccc21 (centres undefined)	?	-11	0%	nt	-1%	?
CCc1ccc(CNC(=O)CCC(=O)N2Cc3cccc(OC)c3Oc3ncccc32)cc1	?	-7	4%	-1%	1%	?
Cc1ccc(CCNC(=O)c2sc3ncccc3c2-n2c(C)ccc2C)cc1	6.5µM*	nt	nt	nt	nt	12µM*
N=c1c(C(=O)NCC2CCCO2)cc2c(=O)n3ccccc3nc2n1Cc1ccccc1Cl (centres undefined)	1.3µM*	17	-9%	-27%	2%	1.5µM*
CC1(C)Cc2ccccc2C(/C(=N\Nc2cccc(Cl)c2)C(N)=O)=N1	?	-54*	21µM*	16µM*	21µM*	?
COC(=O)CSc1nc(-c2ccccc2)c2c(c1C#N)CCCC2	?	27	-1%	-2%	3%	-14%
COCc1cc(S(=O)c2ccc(Cl)cc2)nc(C)n1 (centres undefined)	2.9µM*	-9	?	-17%	?	4.6µM*
Cc1nsc(Nc2ccc([N+](=O)[O-])cc2)c1C#N	2.3µM*	13	-21%	-13%	-25%	2.6µM*
Cc1ccc(/C(=C\CN2CCCC2)c2cccc(/C=C/C(=O)O)n2)cc1	-7%	nt	nt	nt	nt	-6%
